Compounds with a hit are over-represented: about 2.8% of the library has one in this group of screens.
KCNH2 WT inh = qHTS for Inhibitors of KCHN2 3.1: Wildtype qHTS; hit rate 0.37% among 340,000; U2OS, BacMam KCNH2, thallium flux FluxOr; hits give low values; AID 720551, 2013; Voltage-gated inwardly rectifying potassium channel KCNH2 (Homo sapiens), Q12809; activity change, % at 1.84 µM;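 active means maximum activity change below -70%; inconclusive means maximum activity change between -70% and -50%; inactive means maximum activity change above -50%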
Target sequence (Q12809 whole entry, looked up): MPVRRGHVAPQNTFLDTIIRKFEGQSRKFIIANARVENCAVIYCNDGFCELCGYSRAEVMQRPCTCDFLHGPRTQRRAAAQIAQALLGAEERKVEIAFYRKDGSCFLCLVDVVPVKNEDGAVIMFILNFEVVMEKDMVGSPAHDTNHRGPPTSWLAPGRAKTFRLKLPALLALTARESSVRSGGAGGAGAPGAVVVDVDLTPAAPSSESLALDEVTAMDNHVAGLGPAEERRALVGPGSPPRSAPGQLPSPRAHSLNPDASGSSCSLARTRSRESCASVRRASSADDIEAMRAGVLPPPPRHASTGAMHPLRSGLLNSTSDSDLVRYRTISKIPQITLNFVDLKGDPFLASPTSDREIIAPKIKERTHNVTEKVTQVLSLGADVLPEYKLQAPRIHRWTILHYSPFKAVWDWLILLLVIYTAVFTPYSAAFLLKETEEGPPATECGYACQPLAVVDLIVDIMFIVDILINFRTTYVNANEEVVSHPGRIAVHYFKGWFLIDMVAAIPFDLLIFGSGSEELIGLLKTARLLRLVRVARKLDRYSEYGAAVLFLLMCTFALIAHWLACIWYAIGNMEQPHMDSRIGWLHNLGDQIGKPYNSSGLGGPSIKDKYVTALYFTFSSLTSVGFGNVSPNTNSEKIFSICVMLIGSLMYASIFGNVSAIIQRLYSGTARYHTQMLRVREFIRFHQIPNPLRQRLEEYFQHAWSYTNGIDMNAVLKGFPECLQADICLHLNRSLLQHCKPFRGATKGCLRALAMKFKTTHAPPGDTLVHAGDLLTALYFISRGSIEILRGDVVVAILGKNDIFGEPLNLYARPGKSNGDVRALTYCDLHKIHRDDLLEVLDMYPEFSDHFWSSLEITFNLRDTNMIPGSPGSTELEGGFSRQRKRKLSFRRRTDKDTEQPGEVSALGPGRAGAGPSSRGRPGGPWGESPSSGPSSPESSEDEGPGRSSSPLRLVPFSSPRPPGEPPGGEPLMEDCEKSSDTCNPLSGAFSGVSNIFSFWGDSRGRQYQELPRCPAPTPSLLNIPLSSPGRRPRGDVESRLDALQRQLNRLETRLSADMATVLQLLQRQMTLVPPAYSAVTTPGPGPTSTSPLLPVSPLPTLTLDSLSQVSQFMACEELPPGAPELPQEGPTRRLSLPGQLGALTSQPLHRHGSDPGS
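U2OS cells were transduced with wild-type KCNH2 virus (2.03 x 10^8 / mL) for 4 h at room temperature, then cultured overnight at 37 C. Thallium flux was read with FluxOr dye. Rate constants were normalized to DMSO controls.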
HEK293 tox = qHTS of GLP-1 Receptor Inverse Agonists: Cytotox Screen | HEK293 cAMP-luciferase reporter cells, luminescence, 24 h | Potency, µM (highest dose often 38.3 µM), hits mostly inhibitors | hit rate 0.13% among 410,000;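 further: loss of luciferase light is scored as toxicity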
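Seeding density was 200 cells/uL; after overnight-length (12 h) culture, 23 nL compounds went on for 24 h at 37 °C. Readout used a luciferase detection reagent, luminescence taken after 12 min at room temperature.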
GLS inh = qHTS for Inhibitors of Glutaminase (GLS); Glutaminase kidney isoform, mitochondrial (Homo sapiens), O94925; Potency, µM (doses to about 45.5 µM), hits mostly inhibitors; hit rate 0.21% among 410,000; GLS enzymatic activity, qHTS titration
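Glutamate formation by hKGA was monitored fluorometrically using coupled glutamate oxidase, HRP and Amplex Red. Substrate was added as 1 mM L-glutamine solution; incubation was 30 min at RT after an initial read.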
KCNH2 3.1 inh = qHTS for Inhibitors of KCHN2 3.1: Mutant qHTS; activity change, % (tested at about 1.8 µM); Potassium voltage-gated channel subfamily H member 2, brain isoform KCNH2 3.1 (human); hit rate 0.95% among 340,000; AID 720553, 2013; U2OS KCNH2 3.1, thallium flux FluxOr; hits give low values;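 active means maximum activity change below -70%; inconclusive means maximum activity change from -70% to -50%; inactive means maximum activity change above -50%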;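 further: thallium influx rate constant from kinetic fluorescence after stimulation buffer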
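Thallium flux read-out: FluxOr dye with Red40 quencher in HBSS/HEPES, 45 min at RT. Rate constants from kinetic reads were normalized to positive and negative DMSO controls. Cells: U2OS virally expressing the 3.1 isoform.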
GLP1R ag = qHTS of GLP-1 Receptor Agonists; Glucagon-like peptide 1 receptor (Homo sapiens), P43220; HEK293 GLP-1R CRE-luciferase, luminescence, 4-6 h; cells express a hypersensitive GLP-1R form; AID 624172, 2012; hit rate 0.007% among 380,000; Potency, µM (series often up to 45.6 µM), hits mostly activators
GLP1R inv ag = qHTS of GLP-1 Receptor Inverse Agonists (Inhibition Mode). Glucagon-like peptide 1 receptor (Homo sapiens), P43220. HEK293 GLP-1R CRE-luciferase, luminescence, 24 h; GLP-1R form is constitutively active. Potency, µM (series often up to 38.3 µM), usual class: inhibitors. hit rate 1.6% among 410,000. AID 624417, 2012; further: nearly all actives have a fitted effect of over 55% in size
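Readout was luciferase luminescence, measured 12 min after detection reagent at room temperature. Beforehand, GLP-1R reporter HEK293 cells had sat 12 h, then received compounds for 24 hr at 37 deg C.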
Of the large screens only hits and unclear results are named; the others gave an inactive call. Unless noted, the call rests on the fitted dose curve; in most records, active means well fitted curve in the direction sought with a large enough effect; inconclusive means small, poorly fitted or top-dose-only effect, or another doubt; inactive means no such curve, though single readings can be large; an effect the other way counts as inactive or inconclusive.

O=C(Nc1ccc(Br)cc1)c1cc([N+](=O)[O-])cc([N+](=O)[O-])c1	none
Nc1ccc(CSc2ccc(Cl)cc2)c(Cl)c1	KCNH2 3.1 inh -102, GLP1R inv ag inconclusive
COc1cc(OC)cc(C(=O)Nc2ccn(C)n2)c1	none
CCCn1cnc2cc(NCc3cccc(OC)c3)ccc21	KCNH2 3.1 inh -73.6
O=C(CNC(=O)Cc1ccccc1)NCC(=O)N1CCN(C(c2ccccc2)c2ccccc2)CC1	GLP1R inv ag inconclusive
CC1=NN(C(=O)c2ccccc2Br)C(O)(c2ccc(Cl)cc2)C1 (configuration not stated)	GLP1R inv ag 3.16µM
CCNC(=O)c1c(O)c2ccccc2[nH]c1=O	GLP1R inv ag 10µM
CSc1ccc(CN2CCC(n3nccc3NC(=O)CCCc3ccccc3)CC2)cc1	KCNH2 WT inh -112, KCNH2 3.1 inh -114, GLP1R inv ag inconclusive
Cc1oc(-c2cc(F)ccc2F)nc1CN1CCCN(C(=O)c2ccco2)CC1	GLP1R inv ag inconclusive
Cc1cccc2sc(N(CCCN(C)C)C(=O)c3ccc(C(=O)c4ccccc4)cc3)nc12	HEK293 tox inconclusive, GLP1R inv ag 5.01µM
CC(C)NC(=O)C(c1ccccc1)N1Cc2ccccc2C1=O (configuration not stated)	none (no result: KCNH2 WT inh, KCNH2 3.1 inh, GLP1R ag)
CC(CNC(=O)CCCn1ncn2c(cc3occc32)c1=O)c1ccccc1 (configuration not stated)	none
Cn1c(N)c(C(=O)CSc2nnc(C3CC3)n2-c2ccccc2)c(=O)n(C)c1=O	none
COc1ccc(CN2CCC(CNS(=O)(=O)c3cccc(C(F)(F)F)c3)CC2)cc1	KCNH2 3.1 inh inconclusive, GLP1R inv ag 11µM
CC(C)CN(C[C@@H](OP(=O)(O)O)[C@H](Cc1ccccc1)NC(=O)O[C@@H]1CCOC1)S(=O)(=O)c1ccc(N)cc1	GLS inh 14µM (no result: KCNH2 WT inh, HEK293 tox, KCNH2 3.1 inh, GLP1R inv ag)
Cc1cccc(C)c1NC(=O)CCCSc1nnc(-c2ccc(Cl)cc2)n1-c1ccccc1	GLP1R inv ag 5.6µM
Cc1ccc2nc3ccc(N4CCCC4)nn3c(=O)c2c1	none
O=C(CCNC(=O)c1ccccc1)OCN1C(=O)c2ccccc2C1=O	KCNH2 3.1 inh -73
Nc1nc(-c2ccc(F)cc2)cs1	none
OCC[C@@H]1C[C@@H](O)[C@H](O)[C@@]2(CCc3ccccc3CO2)O1	none
CCCCNc1c(-c2cccc(-c3ccc(OC)cc3)c2)nc2cc(C)ccn12	GLP1R inv ag 11µM
C=C(C)CCC(C)N1CCC(n2nccc2NC(=O)CCOc2ccccc2)CC1 (configuration not stated)	GLP1R inv ag 5µM (no result: KCNH2 3.1 inh)
COc1cccc(OCC(O)CN2CCN(c3ccc(F)cc3)CC2)c1 (configuration not stated)	GLP1R inv ag inconclusive
O=C(C=Cc1ccccc1O)c1ccccc1O	GLP1R inv ag 7.94µM
O=C(NCCC1CCCCN1S(=O)(=O)c1ccc(Cl)cc1)C(=O)NCCN1CCOCC1 (configuration not stated)	none
CSc1ccc(CCNC(=O)C2CCN(c3nc4ccccc4nc3C(F)(F)F)CC2)cc1	none (no result: KCNH2 WT inh, KCNH2 3.1 inh, GLP1R ag)
Cc1nn(Cc2ccc(Cl)cc2)c(C)c1NC(=O)c1c(-c2ccccc2)noc1C	GLP1R inv ag inconclusive
Cc1ccc(-n2ncc3c(=O)n(CC(=O)NCc4ccco4)cnc32)cc1C	KCNH2 3.1 inh -85
COCCCN(C(=S)Nc1cc(C)cc(C)c1)C(C)c1ccncc1 (configuration not stated)	KCNH2 3.1 inh -72.1
NC1=NC[C@H](Cc2ccc(O)cc2)N1CCc1cccc(F)c1	none
CCc1cccc2c1Sc1ccccc1CC2N1CCNCC1 (configuration not stated)	HEK293 tox inconclusive, KCNH2 3.1 inh -77, GLP1R inv ag 8.9µM
COc1ccc(C(=O)C/C(=C\C(=O)c2ccc(C)cc2)c2ccccc2)cc1	GLP1R inv ag 4.5µM
CCc1nc2ccc(C(=O)NCCCN3CCN(c4ccc(F)cc4)CC3)cc2nc1CC	none
COc1cccc(N2C(C(C)=O)=NN(c3ccccc3)C2c2ccc(N3CCOCC3)cc2)c1 (configuration not stated)	none
COc1cc(C(=O)OC(COCCC(C)C)CN2CCOCC2)cc(OC)c1OC (configuration not stated)	none (no result: KCNH2 WT inh, HEK293 tox, KCNH2 3.1 inh, GLP1R inv ag)
COc1ccc(CNC(=O)c2ccc(CS(=O)Cc3ccccc3Cl)o2)cc1 (configuration not stated)	none (no result: KCNH2 WT inh, KCNH2 3.1 inh, GLP1R ag)
Cc1cc(C)cc(N(C(=O)c2nsc(Cl)c2Cl)C(C(=O)NC2CCCC2)c2ccc(O)cc2)c1 (configuration not stated)	HEK293 tox inconclusive, GLP1R inv ag 3.98µM
COc1ccc(S(=O)(=O)N2CCCCCC2)cc1NC(=O)Cc1cccc(C(F)(F)F)c1	GLP1R inv ag 10µM
Cc1ccc(NC(=O)c2ncn(CCCNCCCc3ccccc3)n2)cc1C	KCNH2 WT inh -80.4, KCNH2 3.1 inh -91.1, GLP1R inv ag inconclusive
O=C(Cn1ncc2c([nH]c3ccccc32)c1=O)NCC1CCN(Cc2ccc(F)cc2)CC1	KCNH2 3.1 inh -97.6
CCOC(=O)c1sc2ncn(CC(=O)Nc3ccc(C)cc3Br)c(=O)c2c1C	none (no result: KCNH2 WT inh, KCNH2 3.1 inh)
CCn1nc(C(=O)OCC(=O)c2ccc(F)cc2)c2ccccc2c1=O	none
Cc1cccc(-c2sc(Nc3ccccc3)n[n+]2-c2ccc(F)cc2)c1	KCNH2 3.1 inh -92
O=C(Nc1cc([N+](=O)[O-])ccc1Cl)C(Sc1ccccc1)c1ccccc1 (configuration not stated)	GLP1R inv ag inconclusive
CCN1CCCC1CNCC(O)COc1ccc(C(C)(C)C)cc1C (configuration not stated)	GLP1R inv ag 5.01µM
COc1ccc(S(=O)(=O)Cc2ccc(C(=O)N3CCN(c4cccc(C)c4C)CC3)o2)cc1	GLP1R inv ag inconclusive
CC(=O)Nc1ccc(SCC(=O)c2cc(C)n(-c3ccccc3F)c2C)cc1	GLP1R inv ag inconclusive
CCC(C)c1ccc(NC(=O)Nc2cnccn2)cc1 (configuration not stated)	KCNH2 WT inh -280.9, GLP1R inv ag inconclusive

Assay outcomes deposited in PubChem BioAssay by National Center for Advancing Translational Sciences (NCATS).
